Test results from PubChem BioAssay (NCATS).
Inconclusive results are not listed. Active and inactive are the calls of the source. Calls come from the whole dose curve; as a rule, active = well fitted curve in the direction sought with a large enough effect in the repeat runs; inconclusive = weak or mixed curves; inactive = no such curve, though single readings can be large; an effect the other way counts as inactive or inconclusive.

target: Cytochrome P450 2D6 (Homo sapiens) (UniProt P10635); experiment: Cytochrome P450 family 2 subfamily D member 6 (CYP2D6) small molecule antagonists: luciferase biochemical (cell-free) qHTS assay (AID 1645840); conditions: P450-Glo CYP2D6 enzyme, luciferin luminescence, 1 h; series mostly up to 57.4 µM; activity change, negative = inhibition: at the top concentration
Sequence (P10635 whole entry, looked up): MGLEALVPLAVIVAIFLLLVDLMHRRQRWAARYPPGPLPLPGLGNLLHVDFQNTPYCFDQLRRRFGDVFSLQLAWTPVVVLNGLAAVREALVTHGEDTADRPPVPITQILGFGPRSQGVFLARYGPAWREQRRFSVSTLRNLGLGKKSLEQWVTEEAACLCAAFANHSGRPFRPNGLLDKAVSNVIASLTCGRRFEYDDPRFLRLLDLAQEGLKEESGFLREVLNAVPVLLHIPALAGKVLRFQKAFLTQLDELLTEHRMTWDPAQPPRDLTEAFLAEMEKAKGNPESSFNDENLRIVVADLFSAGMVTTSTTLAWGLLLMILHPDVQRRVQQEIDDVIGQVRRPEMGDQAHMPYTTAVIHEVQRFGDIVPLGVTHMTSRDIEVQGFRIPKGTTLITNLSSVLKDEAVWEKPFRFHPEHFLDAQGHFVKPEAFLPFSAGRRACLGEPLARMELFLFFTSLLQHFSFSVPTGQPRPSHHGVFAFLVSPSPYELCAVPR
Method in brief: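 P450-Glo CYP2D6 system: proluciferin substrate converted by enzyme to luciferin, read by luminescence proportional to activity. Enzyme-substrate mix with compound 10 min at room temperature, then NADPH regeneration 1 h before detection reagent.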
% is set by controls: 0 for no effect and ±100 for the full control effect; potency is the fitted concentration of half-maximal effect.
Note: nearly all actives have a fitted effect of over 55% in size.

Row | SMILES | activity change, negative = inhibition | Potency
1 | Cc1ccc(S(=O)(=O)Nc2nc3n(n2)C(c2ccc(F)cc2)C=C(c2ccccc2)N3)cc1 (stereo unspecified) | -8.37% (inactive) | –
2 | O=C(CSc1nc2ccsc2c(=O)n1Cc1ccccc1F)NCc1ccccc1Cl | – | 2.68 µM (active)
3 | Cc1ccc([S+](=O)([O-])NC2CCC(C)(C)CC2)cc1 | -19.4% (inactive) | –
4 | Cc1cc(-n2c(SCc3ccccc3F)nc3[nH]ncc3c2=O)ccc1Cl | – | 19 µM (active)
5 | CCOCCCNC(=O)C(=O)Nc1c2c(nn1-c1ccc(OC)cc1)CSC2 | 25.7% (inactive) | –
6 | COc1cccc(NC(=O)Cn2c(=O)n(CC(=O)NCc3ccc(C)cc3)c(=O)c3sccc32)c1 | – | 0.107 µM (active)
7 | Cc1cc(O)c(Cl)c(C)c1Cl | -2.58% (inactive) | –
8 | CCN(CC)S(=O)(=O)c1ccc2c(c1)nc(CN(C)C(=O)Nc1cccc(Cl)c1)n2C | – | 26.8 µM (active)
9 | COc1ccc(NC(=O)Cn2ccn(-c3ccc(C)c(C)c3)c(=O)c2=O)cc1Cl | 11.3% (inactive) | –
10 | CCOc1ccc(-c2cc(NC(=O)Nc3ccccc3Cl)c(C(=O)OC)s2)cc1 | 10.4% (inactive) | –
11 | Cc1ccc2nc3c(cc(C#N)c(=O)n3-c3nnc(SCc4ccccc4)s3)c(=O)n2c1 | 9.87% (inactive) | –
12 | COc1ccc(-n2nc3c(N4CCCC(C(=O)NCc5ccc(C)cc5)C4)nnc(C)c3c2C)cc1 (stereo unspecified) | – | 3.79 µM (active)
13 | Cc1ccc(C2=CC(c3ccccc3F)n3c(nc4ccccc43)N2)cc1C (stereo unspecified) | – | 10.7 µM (active)
14 | COc1ccc(C(=O)Oc2ccc(C(c3c(C)[nH][nH]c3=O)c3c(C)[nH][nH]c3=O)cc2OC)cc1 | 14.3% (inactive) | –
15 | COc1ccc(-n2nc3c(N4CCCC(C(=O)NCc5ccccc5C)C4)nnc(C)c3c2C)cc1 (stereo unspecified) | – | 4.77 µM (active)
16 | Cc1ccc(C2=Nc3ccccc3N(CC(=O)Nc3ccccc3F)C(=O)C2)cc1C | – | 2.39 µM (active)
17 | CCOC(=O)N1CCc2c(sc3c2c(=O)n(Cc2ccccc2)c(=O)n3CC(=O)Nc2ccc(F)cc2)C1 | – | 1.51 µM (active)
18 | COc1ccc(-n2nc3c(N4CCCC(C(=O)NCc5cccc(F)c5)C4)nnc(C)c3c2C)cc1 (stereo unspecified) | – | 1.69 µM (active)
19 | COc1ccccc1NC(=O)c1oc2ccccc2c1NC(=O)c1ccccc1C(F)(F)F | 11.6% (inactive) | –
20 | Cc1cncn1CCc1nc2c3ccccc3nc(SCC(=O)Nc3cccc(Cl)c3)n2n1 | – | 0.674 µM (active)
21 | Cc1cccc(NC(c2ccccc2F)c2ccc3ccc(C)nc3c2O)n1 (stereo unspecified) | -19.6% (inactive) | –
22 | CC(=O)c1ccc(NC(=O)C2CCN(c3nnc(C)c4c(C)n(-c5ccccc5)nc34)CC2)cc1 | – | 12 µM (active)
23 | O=C(O)C1CSC(C(=O)O)N1 (stereo unspecified) | 7.78% (inactive) | –
24 | COc1ccc(NC(=O)CSc2nc(-c3cccs3)cc(C(F)(F)F)n2)cc1OC | 9.56% (inactive) | –
25 | O=C(NC1CCCCC1)c1ccc(CSc2nc3cccnc3n2Cc2ccccc2F)cc1 | – | 9.52 µM (active)
26 | CC1(C)CC1C(=O)NC(=CCCCCSCC(N)C(=O)O)C(=O)O (stereo unspecified) | 7.33% (inactive) | –

target: Cytochrome P450 2C9 (Homo sapiens) (UniProt P11712); experiment: Cytochrome P450 family 2 subfamily C member 9 (CYP2C9) small molecule antagonists: luciferase biochemical (cell-free) qHTS assay (AID 1645842); conditions: P450-Glo CYP2C9 enzyme assay, luciferin luminescence; series mostly up to 57.4 µM; activity change, negative = inhibition: at the top concentration
Sequence (P11712 whole entry, looked up): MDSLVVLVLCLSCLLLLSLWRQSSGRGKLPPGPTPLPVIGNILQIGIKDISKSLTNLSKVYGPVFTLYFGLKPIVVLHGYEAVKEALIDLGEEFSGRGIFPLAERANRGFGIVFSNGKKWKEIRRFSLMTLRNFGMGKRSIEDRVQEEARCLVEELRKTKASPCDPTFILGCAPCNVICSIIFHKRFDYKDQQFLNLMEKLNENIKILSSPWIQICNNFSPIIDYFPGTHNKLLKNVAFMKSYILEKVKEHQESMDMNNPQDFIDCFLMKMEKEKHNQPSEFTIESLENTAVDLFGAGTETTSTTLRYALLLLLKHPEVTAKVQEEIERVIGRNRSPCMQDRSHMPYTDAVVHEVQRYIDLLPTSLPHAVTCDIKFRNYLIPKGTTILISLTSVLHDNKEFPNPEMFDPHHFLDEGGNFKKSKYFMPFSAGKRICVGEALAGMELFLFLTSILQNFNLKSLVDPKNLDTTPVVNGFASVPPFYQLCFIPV
Method in brief: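 P450-Glo CYP2C9 system: proluciferin substrate with enzyme in mix containing 0.4% BSA, 10 min at room temperature, then NADPH regeneration solution added and incubated 1 h at 37C. Detection reagent stopped reaction; luminescence read after 20 min as RLU.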

Row | SMILES | Potency | activity change, negative = inhibition
27 | CC[C@H](CO)Nc1cc(NCc2ccc(-c3ccccn3)cc2)c2ncn(C(C)C)c2n1 | 1.34 µM (active) | –
28 | COc1ccc(NC(=O)c2nc(SCc3ccc(F)cc3)ncc2Cl)cc1 | 3.38 µM (active) | –
29 | COc1ccc(NC(=O)C2=C(C)Nc3nc(SCc4ccccc4C)nn3C2c2cc(OC)c(O)c(OC)c2)cc1 (stereo unspecified) | – | -12.5% (inactive)
30 | CN(C)S(=O)(=O)c1ccc(S(=O)(=O)N(Cc2ccccc2Cl)C[C@@H]2CCCO2)cc1 | 9.52 µM (active) | –
31 | CCc1ccc(S(=O)(=O)NCc2ccc3c(c2)CCN3C(=O)c2ccc(C)cc2)cc1 | 0.674 µM (active) | –
32 | CCC(C)Nc1cc(C(=O)NC2CC3CCC(C2)N3c2ccc(C(=O)C3CC3)cn2)c(C)cc1C(N)=O (stereo unspecified) | 8.49 µM (active) | –
33 | COc1cc(C(=O)NC(c2ccccc2Cl)c2cc(Cl)c3cccnc3c2O)cc(OC)c1OC (stereo unspecified) | 15.1 µM (active) | –
34 | CN1C(=O)c2ccccc2Sc2ccc(NC(=O)Cc3ccc(Cl)cc3)cc21 | 12 µM (active) | –
35 | CC(=O)c1ccc(N2CCN(c3ncnc4c3cnn4C)CC2)cc1 | – | -20% (inactive)
36 | CNS(=O)(=O)c1ccc(Cc2c(-c3cccc(-c4ccccc4)c3)[nH]n(-c3nc(C(=O)O)cs3)c2=O)cc1 | 21.3 µM (active) | –
37 | Cc1ccc(CSc2nc3ccncc3n2Cc2nc(-c3ccccc3C)oc2C)cc1 | 7.56 µM (active) | –
38 | Cc1ccn2c(Nc3ccccc3C)c(-c3ccccn3)nc2c1 | 0.952 µM (active) | –
39 | COC(=O)c1c(-c2ccc(Cl)cc2)noc1N1CCN(c2ccccc2OC)CC1 | – | -9.53% (inactive)
40 | CC1=C(C(=O)Nc2cccc(C(N)=O)c2)C(c2ccccc2Cl)N=C(Nc2nc3ccccc3o2)N1 (stereo unspecified) | 0.19 µM (active) | –
41 | Cc1ccc(S(=O)(=O)Nc2nc3n(n2)C(c2ccc(F)cc2)C=C(c2ccccc2)N3)cc1 (stereo unspecified) | – | -2.67% (inactive)
42 | O=C(CSc1nc2ccsc2c(=O)n1Cc1ccccc1F)NCc1ccccc1Cl | 1.51 µM (active) | –
43 | Cc1ccc([S+](=O)([O-])NC2CCC(C)(C)CC2)cc1 | 2.13 µM (active) | –
44 | Cc1cc(-n2c(SCc3ccccc3F)nc3[nH]ncc3c2=O)ccc1Cl | 23.9 µM (active) | –
45 | CCOCCCNC(=O)C(=O)Nc1c2c(nn1-c1ccc(OC)cc1)CSC2 | 10.7 µM (active) | –
46 | COc1cccc(NC(=O)Cn2c(=O)n(CC(=O)NCc3ccc(C)cc3)c(=O)c3sccc32)c1 | 6.01 µM (active) | –

Row | SMILES | Potency | activity change, negative = inhibition
47 | Cc1cc(O)c(Cl)c(C)c1Cl | – | 94.2% (inactive)
48 | CCN(CC)S(=O)(=O)c1ccc2c(c1)nc(CN(C)C(=O)Nc1cccc(Cl)c1)n2C | 0.849 µM (active) | –
49 | COc1ccc(NC(=O)Cn2ccn(-c3ccc(C)c(C)c3)c(=O)c2=O)cc1Cl | – | 12% (inactive)
50 | CCOc1ccc(-c2cc(NC(=O)Nc3ccccc3Cl)c(C(=O)OC)s2)cc1 | 5.35 µM (active) | –
51 | Cc1ccc2nc3c(cc(C#N)c(=O)n3-c3nnc(SCc4ccccc4)s3)c(=O)n2c1 | 3.79 µM (active) | –
52 | COc1ccc(-n2nc3c(N4CCCC(C(=O)NCc5ccc(C)cc5)C4)nnc(C)c3c2C)cc1 (stereo unspecified) | – | 8.15% (inactive)
53 | Cc1ccc(C2=CC(c3ccccc3F)n3c(nc4ccccc43)N2)cc1C (stereo unspecified) | 6.01 µM (active) | –
54 | COc1ccc(C(=O)Oc2ccc(C(c3c(C)[nH][nH]c3=O)c3c(C)[nH][nH]c3=O)cc2OC)cc1 | 3.38 µM (active) | –
55 | COc1ccc(-n2nc3c(N4CCCC(C(=O)NCc5ccccc5C)C4)nnc(C)c3c2C)cc1 (stereo unspecified) | 0.477 µM (active) | –
56 | Cc1ccc(C2=Nc3ccccc3N(CC(=O)Nc3ccccc3F)C(=O)C2)cc1C | – | 6.58% (inactive)
57 | CCOC(=O)N1CCc2c(sc3c2c(=O)n(Cc2ccccc2)c(=O)n3CC(=O)Nc2ccc(F)cc2)C1 | 2.39 µM (active) | –
58 | COc1ccc(-n2nc3c(N4CCCC(C(=O)NCc5cccc(F)c5)C4)nnc(C)c3c2C)cc1 (stereo unspecified) | 8.49 µM (active) | –
59 | COc1ccccc1NC(=O)c1oc2ccccc2c1NC(=O)c1ccccc1C(F)(F)F | 2.68 µM (active) | –
60 | Cc1cncn1CCc1nc2c3ccccc3nc(SCC(=O)Nc3cccc(Cl)c3)n2n1 | 0.425 µM (active) | –
61 | Cc1cccc(NC(c2ccccc2F)c2ccc3ccc(C)nc3c2O)n1 (stereo unspecified) | 6.01 µM (active) | –
62 | CC(=O)c1ccc(NC(=O)C2CCN(c3nnc(C)c4c(C)n(-c5ccccc5)nc34)CC2)cc1 | 7.56 µM (active) | –
63 | O=C(O)C1CSC(C(=O)O)N1 (stereo unspecified) | – | 6.42% (inactive)
64 | COc1ccc(NC(=O)CSc2nc(-c3cccs3)cc(C(F)(F)F)n2)cc1OC | – | -1.06% (inactive)
65 | O=C(NC1CCCCC1)c1ccc(CSc2nc3cccnc3n2Cc2ccccc2F)cc1 | 0.338 µM (active) | –
66 | CC1(C)CC1C(=O)NC(=CCCCCSCC(N)C(=O)O)C(=O)O (stereo unspecified) | – | 5.96% (inactive)
